We go through nine molecules from PubChem BioAssay (Tox21).

Experiment [1] can be described thus: A CellTox Green Cytotoxicity Assay to monitor cytotoxicity in HEK293 cells - 32 hour (AID 1224881). Further: nearly all actives have a fitted effect of over 40% in size. In outline:
(§1)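 HEK293 cells, 600/well, were preincubated 5 hours and then exposed to compounds at 37 C for up to 40 hours. A cell-impermeant cyanine dye staining dead-cell DNA was read by fluorescence at 0, 8, 16, 24, 32 and 40 h time points.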

Experiment [2] can be described thus: A CellTox Green Cytotoxicity Assay to monitor cytotoxicity in HepG2 cells - 0 hour (AID 1224882). Further: nearly all actives have a fitted effect of over 35% in size. The procedure, abridged: (§2)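 HepG2 cells, 600/well, preincubated 5 h with CellTox Green dye, then exposed to Tox21 compounds in DMSO at 37 C for up to 40 h. Dead-cell DNA fluorescence read at the indicated time point.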
Experiment [3] can be described thus: A CellTox Green Cytotoxicity Assay to monitor cytotoxicity in HepG2 cells - 32 hour (AID 1224883). Further: nearly all actives have a fitted effect of over 50% in size. In outline:
as §2

Experiment [4] in a line: A CellTox Green Cytotoxicity Assay to monitor cytotoxicity in HEK293 cells - 8 hour (AID 1224884). Further: nearly all actives have a fitted effect of over 35% in size. The procedure, abridged:
as §1

Experiment [5] is described as follows: qHTS RealTime-Glo MT Cell Viability Assay in HepG2 cells - 16 hour (AID 1224885). Further: nearly all actives have a fitted effect of over 50% in size. In outline: (§3)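 HepG2 cells (600/well) were dispensed with RealTime-Glo reagents, incubated 5 h at 37 °C, then treated with compounds in DMSO for up to 40 h. Nonlytic NanoLuc luminescence reflecting viable cells was read at each stated time point.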
In general terms: qHTS replaces the single test concentration by a dilution series.

A short description of experiment [6]: qHTS RealTime-Glo MT Cell Viability Assay in HEK293 cells - 24 hour (AID 1224886). Further: top concentration of the series differs between compounds; nearly all actives have a fitted effect of over 50% in size. In outline:
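HEK293 cells seeded with NanoLuc/prosubstrate reagent, rested 5 h at 37 C, then dosed and kept at 37 C up to 40 h. Nonlytic real-time luminescence from viable cells read at 0, 8, 16, 24, 32 and 40 h.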

The nature of experiment [7]: qHTS RealTime-Glo MT Cell Viability Assay in HEK293 cells - 8 hour (AID 1224887). Further: top concentration of the series differs between compounds; nearly all actives have a fitted effect of over 50% in size. The procedure, abridged:
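600 cells/well were plated with the nonlytic NanoLuc/prosubstrate reagent, pre-incubated 5 h, then given 23 nL of compound in DMSO. Incubation at 37 C for 40 h, with luminescence from viable-cell-reduced substrate read repeatedly from 0 h.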

Experiment [8] is described as follows: A CellTox Green Cytotoxicity Assay to monitor cytotoxicity in HEK293 cells - 16 hour (AID 1224888). Further: nearly all actives have a fitted effect of over 35% in size. In outline:
as §1

Experiment [9] is described as follows: qHTS RealTime-Glo MT Cell Viability Assay in HepG2 cells - 0 hour (AID 1224889). Further: nearly all actives have a fitted effect of over 50% in size. The procedure, abridged: as §3
A short description of experiment [10]: A CellTox Green Cytotoxicity Assay to monitor cytotoxicity in HepG2 cells - 8 hour (AID 1224890). Further: nearly all actives have a fitted effect of over 45% in size. In outline: as §2
A short description of experiment [11]: qHTS assay to identify small molecule antagonists of the estrogen receptor alpha (ER-alpha) signaling pathway using the BG1 cell line in the presence of 0.1 nM 17-beta-estradiol - cell viability counter screen (AID 1259241). Further: nearly all actives have a fitted effect of over 40% in size. The procedure, abridged: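 Viability in VM7Luc4E2 cells after 22 hr compound exposure under 0.1 nM 17beta-estradiol stimulation, by CellTiter-Fluor.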

Experiment [12] is described as follows: qHTS assay to identify small molecule antagonists of the androgen receptor (AR) signaling pathway using the MDA cell line in the presence of 0.5 nM R1881 - cell viability counter screen (AID 1259242). Further: nearly all actives have a fitted effect of over 45% in size. In outline: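 MDA-kb2 cells (MMTV-luciferase, AR/GR responsive) were treated with compounds plus 0.5 nM R1881 (final) for 16 hr at 37C, 0% CO2. Viability was then read in the same wells as live-cell protease fluorescence (CellTiter-Fluor, 30 min).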

The nature of experiment [13]: qHTS assay to identify small molecule HDAC inhibitors (AID 1259364). Further: nearly all actives have a fitted effect of over 45% in size. Further: potency means the concentration at half of the fitted maximal effect. In outline:
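Wild-type HCT-116 cells, plated overnight at 37 C, exposed to compounds 2 hr at 37 C; luminogenic HDAC-Glo substrate then added 30 min at room temperature. Luminescence reports relative endogenous class I/II HDAC activity.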

Experiment [14] is described as follows: qHTS assay to identify small molecule HDAC inhibitors - cell viability counter screen (AID 1259365). In outline: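 Cytotoxicity was gauged in wild-type HCT-116 cells after a brief 2hr treatment with DMSO-dissolved compounds at 37C and 5% CO2, using CellTiter-Glo luminescence developed for 30min at room temperature.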
Experiment [15] is described as follows: qHTS assay to identify small molecule agonists of the sonic hedgehog signaling (Shh) pathway - cell viability counter screen (AID 1259366). Further: nearly all actives have a fitted effect of over 50% in size. In outline:
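Stable Gli1-Luc NIH/3T3 clone, 2,000 cells/well. Compound exposure 24hr at 37C. Read-out: CellTiter-Fluor fluorescence.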

Experiment [16] is described as follows: qHTS assay to identify small molecule antagonists of the sonic hedgehog signaling (Shh) pathway - cell viability counter screen (AID 1259367). Further: nearly all actives have a fitted effect of over 55% in size. The procedure, abridged: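 NIH/3T3-derived Gli1-Luc reporter cells (2,000 per well) rested 4 hr at 37 C, then received DMSO compounds plus conditioned medium. After 23 hr of treatment, CellTiter-Fluor was added for 1 hr at 37C and fluorescence read.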

Experiment [17] in a line: qHTS assay to identify small molecule agonists of the sonic hedgehog signaling (Shh) pathway (AID 1259368; calls by dose curve;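 further: NIH/3T3-derived 3T3Gli1-Luc cells carrying a stable Gli1-driven firefly luciferase reporter; series mostly up to about 92 µM; nearly all actives have a fitted effect of over 15% in size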). In outline:
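NIH/3T3-derived 3T3Gli1-Luc cells with stably integrated Gli1-driven firefly luciferase, 2,000 cells/well, compounds added after 4 hr. Incubated 24 hr at 37C, 5% CO2; luminescence read after 30 min with luciferase reagent at room temperature.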

For experiment [18], the target named is Estrogen receptor (Homo sapiens) (UniProt P03372). The experiment in a line: qHTS assay to identify small molecule antagonists of the estrogen receptor alpha (ER-alpha) signaling pathway using the BG1 cell line in the presence of 0.1 nM 17-beta-estradiol (AID 1259244). Further: nearly all actives have a fitted effect of over 50% in size. The procedure, abridged:
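VM7Luc4E2 cells (endogenous full-length ER-alpha, 4×ERE-luciferase), kept 5 days in phenol red-free, charcoal-stripped FBS medium; 4,000 cells/well. Compounds added with 0.1 nM (final) 17beta-estradiol, 22 hr at 37C; luminescence read with ONE-Glo after 30 min.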

The nature of experiment [19]: qHTS assay to identify small molecule phospholipidosis (PLD) inducers (AID 1259344; active means well fitted curve in the direction sought with a large enough effect; an effect the other way counts as inactive or inconclusive). In outline: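 HepG2 cells on collagen I, attached 4 h at 37 C, were co-treated with compound and LipidTOX Red dye for 24 h at 37 C, then fixed with paraformaldehyde plus Hoechst 33342 and imaged by high-content microscopy for phospholipid accumulation.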

Molecules are shown by their SMILES. Results filed as inconclusive are left out. Activity calls are given as the source filed them. Unless noted, the call rests on the fitted dose curve; in most records, active means well fitted curve in the direction sought with a large enough effect in the repeat runs; inconclusive means weak or mixed curves; inactive means no such curve, though single readings can be large; an effect the other way counts as inactive or inconclusive.

Sequence of Estrogen receptor (Homo sapiens) (P03372 whole entry, looked up): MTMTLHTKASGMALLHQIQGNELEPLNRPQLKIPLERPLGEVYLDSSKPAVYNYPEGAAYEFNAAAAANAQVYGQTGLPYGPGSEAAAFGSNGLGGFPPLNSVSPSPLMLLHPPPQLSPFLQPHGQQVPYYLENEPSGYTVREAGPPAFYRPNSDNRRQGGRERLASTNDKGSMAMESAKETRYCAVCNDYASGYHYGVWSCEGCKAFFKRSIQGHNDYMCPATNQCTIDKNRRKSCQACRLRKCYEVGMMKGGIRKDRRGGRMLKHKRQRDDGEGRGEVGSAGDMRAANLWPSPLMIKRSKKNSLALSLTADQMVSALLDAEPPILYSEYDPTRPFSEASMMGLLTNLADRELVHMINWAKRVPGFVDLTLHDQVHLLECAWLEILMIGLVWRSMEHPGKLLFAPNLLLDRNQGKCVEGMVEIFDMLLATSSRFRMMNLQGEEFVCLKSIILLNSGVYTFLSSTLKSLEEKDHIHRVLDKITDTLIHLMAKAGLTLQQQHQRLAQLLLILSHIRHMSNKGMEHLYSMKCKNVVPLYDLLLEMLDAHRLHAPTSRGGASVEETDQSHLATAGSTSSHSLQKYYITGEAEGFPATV

Consider `C=CC=O`, for which the Potency result in experiment [1], in experiment [3], in experiment [4], in experiment [5], in [6] and in experiment [7] was “inactive” each time. In addition, the Potency entry in [8], in experiment [10], in experiment [12], in experiment [13], in experiment [15] and in experiment [16] was “inactive” each time. Also, the molecule was called inactive in experiment [2], in experiment [9], in [11], in experiment [14] and in [17].
Turning to `BrCC1CO1` (stereo not drawn), the Potency result in experiment [1], in experiment [3], in [4], in experiment [5], in [6] and in experiment [7] was “inactive” throughout. Further, the Potency entry in experiment [8], in [10], in experiment [12], in experiment [18], in experiment [13] and in [15] was “inactive” in each case. For the same molecule, in experiment [16], the Potency result is “inactive”. Further, the result in experiment [2], in [9], in experiment [11], in experiment [14] and in experiment [17] was inactive.
With `O=C(O)CBr`, the Potency entry in experiment [1], in experiment [3], in [4], in experiment [5], in experiment [6] and in experiment [7] was “inactive” each time. The Potency entry in experiment [8], in experiment [10], in [12], in [13], in experiment [15] and in [16] was “inactive” each time. Further, the result in [2], in experiment [9], in experiment [11] and in [14] was inactive.
On to `CCOC(=O)CCl`, for which the Potency entry in experiment [1], in experiment [3], in [4], in [5], in [6] and in [7] was “inactive” throughout. Further, the Potency entry in experiment [10], in experiment [12], in experiment [18], in experiment [13], in experiment [15] and in experiment [16] was “inactive” in each case. Also, the molecule was called inactive in experiment [2], in [9], in experiment [11] and in experiment [14].
In the case of `CCC1(CC)C(=O)C=CNC1=O`, the Potency entry in [1], in experiment [3], in experiment [4], in experiment [5], in [6] and in experiment [7] was “inactive” in each case. Moreover, the Potency result in experiment [8], in [10], in experiment [12], in experiment [18], in experiment [15] and in experiment [16] was “inactive” each time. Moreover, the outcome in experiment [2], in [9], in experiment [11], in [14] and in experiment [17] was inactive.
Regarding `Cc1ccc2cc(C)ccc2c1`, the Potency result in experiment [1], in experiment [3], in experiment [4], in experiment [5], in experiment [6] and in experiment [7] was “inactive” throughout. In addition, the Potency entry in experiment [8], in [10], in experiment [12], in experiment [13], in experiment [15] and in experiment [16] was “inactive” each time. Besides, the result in experiment [2], in experiment [9], in experiment [11] and in experiment [14] was inactive.
As for `CCCC(C)C1(CC)C(=O)N=C(S)NC1=O` (stereo not drawn), the Potency entry in [1], in [3], in [4], in experiment [5], in experiment [6] and in [7] was “inactive” in each case. The Potency result in experiment [8], in experiment [10], in experiment [12], in experiment [19], in experiment [15] and in experiment [16] was “inactive” each time. Moreover, the call in [2], in experiment [9], in [11] and in [14] was inactive.
As to `COC1=CC(=O)O[C@@H](/C=C/c2ccccc2)C1`, the Potency result in experiment [1], in [3], in experiment [4], in [5], in experiment [6] and in [7] was “inactive” each time. The Potency entry in [8], in experiment [10], in experiment [12], in experiment [15] and in experiment [16] was “inactive” throughout. The call in [2], in [9], in experiment [11] and in [14] was inactive. In experiment [13], the Potency was 24.7 µM (active).
As to `O=c1[nH]c2ccccc2o1`, the Potency entry in experiment [1], in [3], in experiment [4], in experiment [5], in experiment [6] and in [7] was “inactive” in each case. Moreover, the Potency entry in experiment [8], in experiment [10], in experiment [12], in experiment [13], in experiment [15] and in experiment [16] was “inactive” throughout. For the same molecule, the outcome in [2], in experiment [9], in experiment [11] and in [14] was inactive.
